The text below walks through data of PubChem BioAssay.

The nature of experiment [1]: antimalarial activity against Dd2 strain (AID 2302;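 active means growth inhibition above 50% at the single 2 µM test dose, taken to imply half-maximal potency below 2 µM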;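 further: 0% = DMSO untreated growth and 100% = chloroquine plus artemisinin killed control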). The note with it: P. falciparum Dd2 in RBCs, LDH growth readout, 72 h; at 2 µM; hits give high values.
Experiment [2] can be described thus: HepG2 cytotoxicity, primary screen, cytotoxicity control for P. falciparum antimalarial project, cell-based, ATP luminescence (AID 2303;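 active means inhibition above 50%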;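 further: 0% = DMSO wells and 100% = digitonin-killed cells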). The settings on record: HepG2 viability, 24-48 h, at 10 µM, hits give high values.
The target of experiment [3] is L-lactate dehydrogenase (Plasmodium falciparum (isolate CDC / Honduras)) (UniProt Q27743). Description: PfLDH activity inhibition – cell lysate, 3D7 strain, counter-screen for P. falciparum growth inhibition project (AID 2304).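 Further: 0% = vehicle and 100% = reference inhibitor.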 The note with it: P. falciparum 3D7 crude extract, LDH APAD/NBT absorbance; at 2 µM; hits give high values. Background: The purpose of a counterscreen is to sort out artefacts and off-target activity.

A short description of experiment [4]: inhibition of 3D7 malaria parasite growth – strain 3D7 (AID 2306).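 Further: 0% = DMSO wells and 100% = chloroquine plus artemisinin control wells.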 The note with it: P. falciparum 3D7 erythrocytic growth, LDH absorbance, 72 h; at 2 µM; hits give high values.
Experiment [5] concerns the target Calcium-dependent protein kinase 1 (Plasmodium falciparum (isolate 3D7)) (UniProt P62344). Description: PfCDPK1 kinase inhibitors, biochemical, TCAMS library (AID 1159585; cut-off not given, nearly all actives have IC50 up to about 0.98 µM;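 further: inhibitors leave more ATP so luminescence rises with inhibition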). The note with it: recombinant PfCDPK1, Kinase-Glo ATP depletion luminescence. (In general: Kinase-Glo reads ATP consumption through a luciferase reaction.)
Experiment [6] addresses Plasmodium falciparum protein kinase 6 (PK6, PF3D7_1337100) (UniProt Q8IDW1). Description: PfPK6 kinase inhibitors, biochemical, TCAMS library (AID 1159586). The settings on record: recombinant PfPK6, Kinase-Glo ATP depletion luminescence.
The target of experiment [7] is Protein kinase 7 (PK7), Plasmodium falciparum 3D7 (PF3D7_0213400) (UniProt Q7YTF7). The experiment can be described thus: inhibition of Plasmodium PK7 catalytic activity – biochemical, TCAMS antimalarial set, Kinase-Glo luminescence (AID 1159587). The settings on record: recombinant PfPK7, Kinase-Glo ATP depletion luminescence.
In experiment [8] the target is Calcium-dependent protein kinase 4 (Plasmodium falciparum (isolate 3D7)) (UniProt Q8IBS5). Description: PfCDPK4 kinase inhibitors, biochemical, TCAMS library (AID 1159588; cut-off not given, nearly all actives have IC50 up to about 0.91 µM). The note with it: recombinant PfCDPK4, Kinase-Glo ATP depletion luminescence.

Values without a mark were called inactive. For part of these data: Entries with a potency or affinity are not part of this list. Calls of active or inactive are those of the source. Unless noted, how the calls were made is not given here.

Sequence of Calcium-dependent protein kinase 1 (Plasmodium falciparum (isolate 3D7)) (P62344 whole entry, looked up): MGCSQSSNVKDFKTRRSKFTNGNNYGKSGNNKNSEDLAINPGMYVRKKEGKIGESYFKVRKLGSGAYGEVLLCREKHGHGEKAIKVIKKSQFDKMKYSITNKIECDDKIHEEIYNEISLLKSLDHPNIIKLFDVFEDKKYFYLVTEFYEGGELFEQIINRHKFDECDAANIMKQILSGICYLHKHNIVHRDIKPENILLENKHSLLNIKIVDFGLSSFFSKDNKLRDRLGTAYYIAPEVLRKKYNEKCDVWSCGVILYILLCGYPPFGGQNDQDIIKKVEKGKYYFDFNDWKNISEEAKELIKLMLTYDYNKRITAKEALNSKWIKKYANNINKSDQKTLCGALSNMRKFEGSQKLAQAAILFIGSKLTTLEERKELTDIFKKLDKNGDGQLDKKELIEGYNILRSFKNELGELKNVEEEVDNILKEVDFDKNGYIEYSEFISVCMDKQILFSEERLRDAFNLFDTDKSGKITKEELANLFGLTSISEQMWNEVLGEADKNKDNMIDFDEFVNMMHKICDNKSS
Sequence of Protein kinase 7 (PK7), Plasmodium falciparum 3D7 (PF3D7_0213400) (Q7YTF7 1-343): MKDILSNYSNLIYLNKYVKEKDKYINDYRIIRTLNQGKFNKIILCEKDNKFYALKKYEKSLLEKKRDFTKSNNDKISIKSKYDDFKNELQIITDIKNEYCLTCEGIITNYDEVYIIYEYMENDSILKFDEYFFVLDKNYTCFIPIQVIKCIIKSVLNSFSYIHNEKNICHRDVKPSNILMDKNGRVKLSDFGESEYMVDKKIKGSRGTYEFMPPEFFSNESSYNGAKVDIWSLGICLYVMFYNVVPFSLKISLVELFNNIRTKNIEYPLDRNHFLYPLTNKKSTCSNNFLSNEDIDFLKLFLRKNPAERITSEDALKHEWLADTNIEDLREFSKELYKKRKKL
Sequence of L-lactate dehydrogenase (Plasmodium falciparum (isolate CDC / Honduras)) (Q27743 whole entry, looked up): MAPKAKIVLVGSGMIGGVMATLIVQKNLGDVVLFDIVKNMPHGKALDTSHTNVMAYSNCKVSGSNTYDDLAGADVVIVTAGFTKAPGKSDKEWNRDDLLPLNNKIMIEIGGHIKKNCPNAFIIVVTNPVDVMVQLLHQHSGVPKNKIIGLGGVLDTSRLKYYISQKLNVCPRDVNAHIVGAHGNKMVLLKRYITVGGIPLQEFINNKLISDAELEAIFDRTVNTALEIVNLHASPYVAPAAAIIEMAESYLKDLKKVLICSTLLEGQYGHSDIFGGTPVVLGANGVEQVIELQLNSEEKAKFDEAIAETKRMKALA
Sequence of Calcium-dependent protein kinase 4 (Plasmodium falciparum (isolate 3D7)) (Q8IBS5 whole entry, looked up): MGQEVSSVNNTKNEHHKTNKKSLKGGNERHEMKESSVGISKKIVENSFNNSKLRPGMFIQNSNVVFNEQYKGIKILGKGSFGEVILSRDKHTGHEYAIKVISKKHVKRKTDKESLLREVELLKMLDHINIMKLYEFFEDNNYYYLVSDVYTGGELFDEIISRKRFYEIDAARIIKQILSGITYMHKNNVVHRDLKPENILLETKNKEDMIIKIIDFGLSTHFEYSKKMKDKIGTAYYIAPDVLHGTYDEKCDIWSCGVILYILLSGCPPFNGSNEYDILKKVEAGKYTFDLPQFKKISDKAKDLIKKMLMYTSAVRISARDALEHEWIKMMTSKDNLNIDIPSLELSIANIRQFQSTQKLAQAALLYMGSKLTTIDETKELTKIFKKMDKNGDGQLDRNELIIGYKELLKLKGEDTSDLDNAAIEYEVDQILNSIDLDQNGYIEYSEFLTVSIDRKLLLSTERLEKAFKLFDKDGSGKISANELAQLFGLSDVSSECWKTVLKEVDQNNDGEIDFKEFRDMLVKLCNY
Sequence of Plasmodium falciparum protein kinase 6 (PK6, PF3D7_1337100) (Q8IDW1 1-305): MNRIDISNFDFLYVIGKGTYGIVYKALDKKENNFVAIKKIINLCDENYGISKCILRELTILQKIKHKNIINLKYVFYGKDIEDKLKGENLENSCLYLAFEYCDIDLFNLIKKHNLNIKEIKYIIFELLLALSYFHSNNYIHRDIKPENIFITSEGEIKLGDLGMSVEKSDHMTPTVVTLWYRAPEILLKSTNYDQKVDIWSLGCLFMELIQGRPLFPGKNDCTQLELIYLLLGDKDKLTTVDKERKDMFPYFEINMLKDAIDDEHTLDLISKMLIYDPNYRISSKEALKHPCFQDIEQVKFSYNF

`CC(=O)c1cccc(NC(=O)NC2CCN(c3ccnc(Nc4ccc(F)cc4)n3)C2)c1` (stereo not drawn): the figures for the growth inhibition in experiment [1] and in experiment [4] were 94% (active) and 99% (active), respectively. Besides, the inhibition is 10% in experiment [2] and -2% in experiment [3]. Also, the result in experiment [5], in experiment [6], in experiment [7] and in experiment [8] was inactive.

`CCC(C)c1ccc(NC(=O)Nc2ccc(Cn3ncc(N4CCCNCC4)c(Cl)c3=O)cc2)cc1` (stereo not drawn): the figures for the growth inhibition in experiment [1] and in experiment [4] were 31% and 83% (active), respectively. Moreover, the inhibition was -6% in experiment [2] and -2% in experiment [3]. In addition, the outcome in experiment [5], in experiment [6], in experiment [7] and in experiment [8] was inactive.

In the case of `COc1cccc(C(=O)NCc2n[nH]c(=S)n2-c2ccc(Cl)c(Cl)c2)c1`, the results for the growth inhibition in experiment [1] and in experiment [4] were 100% (active) and 102% (active), respectively. The inhibition was -1% in experiment [2] and 5% in experiment [3]. Further, the outcome in experiment [5], in experiment [6], in experiment [7] and in experiment [8] was inactive.

On to `Cc1cc(NN=Cc2cccc([N+](=O)[O-])c2)c2cc(F)ccc2n1`, for which the figures for the growth inhibition in experiment [1] and in experiment [4] were 99% (active) and 102% (active), respectively. Moreover, the inhibition in experiment [2] was 3%; in experiment [3], -5%. The result in experiment [5], in experiment [6], in experiment [7] and in experiment [8] was inactive.

Regarding `CN(C)CCOc1cc(NC(=O)/C=C/c2cccc3ccccc23)ccc1I`, the growth inhibition in experiment [1] was 7%; in experiment [4] it was 98% (active). Also, the inhibition in experiment [2] is 55% (active); in experiment [3], 0%. Besides, the result in experiment [5], in experiment [6], in experiment [7] and in experiment [8] was inactive.

Consider `Cc1cc(NN=Cc2cccc(Cl)c2)c2ccccc2n1`, for which the growth inhibition in experiment [1] and in experiment [4] was 100% (active) each time. Moreover, the values for the inhibition in experiment [2] and in experiment [3] were 22% and 0%, respectively. Also, the outcome in experiment [5], in experiment [6], in experiment [7] and in experiment [8] was inactive.

With `O=S(=O)(Nc1cccc(CCN2CCCCC2CCN2CCCC2)c1)c1cccc2ccccc12` (stereo not drawn), the growth inhibition in experiment [1] is 6%; in experiment [4], 97% (active). The inhibition in experiment [2] was 23%; in experiment [3], 3%. The result in experiment [5], in experiment [6], in experiment [7] and in experiment [8] was inactive.

Regarding `O=C(Nc1ccccc1Cc1ccccc1)c1ccccc1[N+](=O)[O-]`, the growth inhibition was 59% (active) in experiment [1] and 98% (active) in experiment [4]. For the same molecule, the inhibition in experiment [2] is -6%; in experiment [3] it was 3%. The result in experiment [5], in experiment [6], in experiment [7] and in experiment [8] was inactive.

For the molecule `COC(=O)c1cc(/C(C)=N/Nc2nc3ccccc3[nH]2)ccc1O`, the growth inhibition in experiment [1] is 75% (active); in experiment [4] it was 101% (active). The values for the inhibition in experiment [2] and in experiment [3] were 9% and -1%, respectively. In addition, the outcome in experiment [5], in experiment [6], in experiment [7] and in experiment [8] was inactive.

Consider `O=[N+]([O-])c1cccc(CNCC2CCN(Cc3ccc(C(F)(F)F)cc3)CC2)c1`, for which the growth inhibition in experiment [1] is 23%; in experiment [4] it was 101% (active). In addition, the inhibition is 7% in experiment [2] and 2% in experiment [3]. In addition, the outcome in experiment [5], in experiment [6], in experiment [7] and in experiment [8] was inactive.

For `COc1ccc(NC2=C(c3ccccc3)C(=O)c3ccccc32)cn1`, the growth inhibition in experiment [1] was 84% (active); in experiment [4], 96% (active). The results for the inhibition in experiment [2] and in experiment [3] were -9% and 2%, respectively. The result in experiment [5], in experiment [6], in experiment [7] and in experiment [8] was inactive.

Take `CN(C)[C@@H]1C(=O)C(C(N)=O)=C(O)[C@@]2(O)C(=O)C3=C(O)c4c(O)ccc(C#Cc5ccccn5)c4C[C@H]3C[C@@H]12`: the growth inhibition in experiment [1] is 75% (active); in experiment [4], 92% (active). In addition, the values for the inhibition in experiment [2] and in experiment [3] were 17% and -6%, respectively. The outcome in experiment [5], in experiment [6], in experiment [7] and in experiment [8] was inactive.

Turning to `COc1cc(C(=O)N2N=C(c3c(-c4ccccc4)c4cc(Br)ccc4[nH]c3=O)CC2c2cccc([N+](=O)[O-])c2)cc(OC)c1OC` (stereo not drawn), the growth inhibition in experiment [1] is 95% (active); in experiment [4], 93% (active). Besides, the figures for the inhibition in experiment [2] and in experiment [3] were 1% and 4%, respectively. Further, the result in experiment [5], in experiment [6], in experiment [7] and in experiment [8] was inactive.

With `CC[C@H](NC(=O)c1ccc(NC(=O)OC(C)(C)C)cc1)C(=O)N[C@@H](CO)C(=O)NCCCCc1ccccc1`, the growth inhibition in experiment [1] is 94% (active); in experiment [4] it was 98% (active). The inhibition was -6% in experiment [2] and 1% in experiment [3]. In addition, the outcome in experiment [5], in experiment [6], in experiment [7] and in experiment [8] was inactive.

As for `COc1ccc(C(=O)Nc2cc(Cl)c3c(c2)C2CCCN2CC3)cc1C(F)(F)F` (stereo not drawn), the growth inhibition in experiment [1] is 33%; in experiment [4], 99% (active). Moreover, the inhibition is 35% in experiment [2] and -1% in experiment [3]. Besides, the result in experiment [5], in experiment [6], in experiment [7] and in experiment [8] was inactive.

Turning to `COc1ccc(-c2ccc(NC(=O)c3cccc(C#N)c3)cc2)cc1CN(C)C`, the growth inhibition in experiment [1] is 10%; in experiment [4], 103% (active). For the same molecule, the inhibition in experiment [2] is 11%; in experiment [3], 0%. Also, the result in experiment [5], in experiment [6], in experiment [7] and in experiment [8] was inactive.

Turning to `COc1ccc2c(=O)c3ccc(OC)cc3[nH]c2c1`, the values for the growth inhibition in experiment [1] and in experiment [4] were 75% (active) and 93% (active), respectively. For the same molecule, the inhibition is 12% in experiment [2] and 1% in experiment [3]. Further, the outcome in experiment [5], in experiment [6], in experiment [7] and in experiment [8] was inactive.

For `CN1CCN(Cc2cc3cc(NC(=O)/C=C/c4ccc(Cl)cc4)ccc3s2)CC1`, the growth inhibition in experiment [1] was 20%; in experiment [4], 100% (active). The inhibition was 51% (active) in experiment [2] and 2% in experiment [3]. The outcome in experiment [5], in experiment [6], in experiment [7] and in experiment [8] was inactive.

As for `CCn1cc(-c2nc(-c3cc(OC)cc(OC)c3)no2)c(=O)c2ccccc21`, the figures for the growth inhibition in experiment [1] and in experiment [4] were 77% (active) and 89% (active), respectively. The figures for the inhibition in experiment [2] and in experiment [3] were -7% and 0%, respectively. The outcome in experiment [5], in experiment [6], in experiment [7] and in experiment [8] was inactive.

As to `CCCc1cc(N2CCC(N3CCCC3)CC2)nc(Nc2ccc(OC)cc2)n1`, the growth inhibition was 14% in experiment [1] and 94% (active) in experiment [4]. The inhibition was 15% in experiment [2] and 6% in experiment [3]. Further, the outcome in experiment [5], in experiment [6], in experiment [7] and in experiment [8] was inactive.

For the molecule `COc1ccc(-c2nc(NC(=O)CSc3ccc([N+](=O)[O-])cc3)sc2C)cc1`, the growth inhibition is 100% (active) in experiment [1] and 101% (active) in experiment [4]. The values for the inhibition in experiment [2] and in experiment [3] were -6% and -1%, respectively. For the same molecule, the result in experiment [5], in experiment [6], in experiment [7] and in experiment [8] was inactive.

Usually inhibition stands for the relative decrease from the control value, in per cent.
